# MARV entry inh: Marburg virus entry inhibition | Marburg virus pseudotyped entry inhibition, cell reporter | Potency, µM (series often up to 37.8 µM), inactives show top-dose activity change, negative = inhibition, hits mostly inhibitors | 300,000 tested, 1.8% active | AID 540276; calls by dose curve; tested in HEK293 cells; further: potency means the concentration at half of the fitted maximal effect
# Pf growth 96h: P. falciparum growth inhibition at 96 hours; P. falciparum luciferase reporter growth, 96 h; 320,000 tested, 6.9% active; Potency, µM (top dose mostly 28.7 µM), without a hit: at the highest dose activity change, negative = inhibition, hits mostly inhibitors; further: potency means the concentration at half of the fitted maximal effect
#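 Delayed-death screen, second-generation endpoint: infected erythrocytes, 2% hematocrit, 0.05% parasitemia final; 96 hours at 37 C, 5% CO2; luciferase detection reagent; luminescence decrease equals reduced growth.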
# LASV entry inh: blocks Lassa virus binding to or entry into cells; AID 540256; Lassa virus pseudotype entry inhibition, cell reporter; Potency, µM (titrated, usually from 37.9 µM), without a hit: at the top dose activity change, negative = inhibition, hits mostly inhibitors; 300,000 tested, 1.2% active; calls by dose curve; tested in HEK293 cells; further: potency means the concentration at half of the fitted maximal effect; nearly all actives have a fitted effect of over 50% in size
# Pf growth 48h: inhibits P. falciparum growth in the first generation, 48 h. P. falciparum luciferase growth in erythrocytes, 48 h. Potency, µM (titrated, usually from 28.7 µM), inactives show top-dose activity change, negative = inhibition, usual class: inhibitors. 310,000 tested, 5.9% active; further: potency means the concentration at half of the fitted maximal effect
#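 Parasite viability was followed by luminescence of a genomically integrated firefly luciferase. Cultures held 0.1% parasitemia at 2% hematocrit (final), incubated under 5% CO2 at 37 C.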
# HCMV antiviral: inhibitors of human cytomegalovirus; HFF cells, HCMV-luciferase reporter, 72 h; hits give low values; activity change, negative = inhibition, % at 57.5 µM; 410,000 tested, 4.5% active; AID 1259415; in the data active means activity change below about -60%; inconclusive means no clear call, values can overlap the other calls; inactive means above about -39%
#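 Cell-based, HFFs, 1000 cells/well, 16 h 37C; cpds in DMSO + HCMV-luc, MOI 1 PFU/cell; 72 h 37C; OneGlo luminescence after 5 min RT; norm. to buffer vs Salinomycin 10uM.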
# HCV inh: HCV inhibition | Huh7.5.1 HCVcc-Cre infection, luciferase reporter, 44 h | Potency, µM (series often up to 41.8 µM), without a hit: at the highest dose activity change, negative = inhibition, usual class: inhibitors | 340,000 tested, 3.4% active | AID 651820; further: potency means the concentration at half of the fitted maximal effect
#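 Infectious HCV cell culture screen: compound-treated cells (1,000/well, pre-plated 4 h) are infected with HCVcc-Cre at roughly 0.5 moi and grown 44 h. Infection is quantified by luciferase signal after 15 min substrate incubation at room temperature.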
# Numbers without * were called inactive; ? = inconclusive; nt = not tested or not shown; [ ] = remark or other dose. A selection: hits, their analogues and other compounds. The true share with any hit is near 14%. Unless noted, the call rests on the fitted dose curve; in most records, active means well fitted inhibition curve with a large enough effect; inconclusive means small, poorly fitted or top-dose-only effect, or another doubt; inactive means no such curve, though single readings can be large or run the other way. On the % scale 0 is the no-effect control and ±100 the full control effect.
SMILES,MARV entry inh,Pf growth 96h,LASV entry inh,Pf growth 48h,HCMV antiviral,HCV inh
Cc1ccc(S(=O)(=O)N2CCOCC2)cc1NC(=O)CSc1nc2ccccc2c(=O)n1Cc1ccccc1,17%,5.2µM*,-7%,?,16,-28%
COc1ccccc1N(CC(=O)NCCSCc1ccco1)S(=O)(=O)c1ccccc1,?,0%,-3%,?,-28,1%
O=C(COc1ccc(Cl)c2cccnc12)N1CCOCC1,nt,20%,nt,44%,0,19%
O=C1Nc2ccccc2S/C1=C/c1cccs1,9%[46.1 µM],40%,-4%[46.1 µM],38%,72,6.3µM*
Nc1nccc(-c2ccc(-n3cnc4ccccc43)cc2)n1,?,9%,22%,-2%,-70*,-7%
COc1ccc(NC(=S)N(CCN2CCOCC2)Cc2ccccc2F)cc1,?,?,?,?,-9,14%
CN1CCN(c2ccc(S(=O)(=O)N3CCCCC3)cc2NC(=O)CSCc2ccccc2)CC1,-27%[46.1 µM],?,-19%[46.1 µM],?,5,-7%
CCOC(=O)N[C@H](C(=O)N1CCC[C@H]1C(=O)NC1CCCC1)c1ccccc1,nt,nt,nt,nt,6,nt
COCCn1cnc2c1c(=O)n(CC(=O)NC1CCCCC1)c(=O)n2Cc1ccccc1,nt,nt,nt,nt,-39,nt
COc1ccc(-c2nc(-c3ccc4c(c3)OCO4)[nH]c2-c2ccc(OC)cc2)cc1,?,57%,?,?,-102*,8.9µM*
CC(Nc1ccnc2cc(Cl)ccc12)c1ccc(S(N)(=O)=O)cc1 (stereo not given),-2%[46.1 µM],2.3µM*,?,1.9µM*,14,-2%
Cc1ccc(S(=O)(=O)N2[C@@H](Cc3ccccc3)CO[C@H]2CC(=O)c2cccc3ccccc23)cc1,nt,nt,nt,nt,6,nt
COc1ccc(NC(=O)CN(C)S(=O)(=O)c2ccc(Br)s2)cc1OC,10%[46.1 µM],8%,0%[46.1 µM],5%,?,?
CCOC(=O)C1=CC[C@@H](c2cccc(Br)c2)N(S(=O)(=O)c2ccc(F)cc2)[C@H]1c1cccc(Cl)c1,nt,nt,nt,nt,-74*,nt
CCCCC(=O)NC(c1ccccc1Cl)c1ccc2cccnc2c1O (stereo not given),nt,120%,nt,2.3µM*,-96*,2.2µM*
O=S(Cc1ccc(Cl)cc1)c1ccccc1 (stereo not given),-17%[46.1 µM],nt,-10%[46.1 µM],nt,-22,6%
CN(C)S(=O)(=O)c1ccc(C(=O)Nc2ccccc2F)cc1,10%,nt,?,11%,31,11%
CCN1CCN(C(c2cccc(F)c2)c2c(O)cc(C)n(Cc3ccco3)c2=O)CC1 (stereo not given),nt,nt,?,nt,23,nt
CN1C(=O)C(C)(C)c2cc(S(=O)(=O)N3CCCC(C(=O)NCc4ccc(F)cc4)C3)ccc21 (stereo not given),nt,10µM*,nt,?,-4,?
CCC(=O)OC1(C(=O)CCl)[C@@H](C)C[C@H]2[C@@H]3CCC4=CC(=O)C=C[C@]4(C)[C@@]3(F)[C@@H](O)C[C@@]21C (stereo not given in full),nt,5.2µM*,nt,2.3µM*,92,30%
COc1ccc(NC(=O)Cn2nc(C)c3c(C)n(-c4ccccc4)nc3c2=O)cc1OC,nt,nt,-5%[46.1 µM],nt,-7,nt
CCOc1ccc(/C=N/n2c(C3CCCCC3)n[nH]c2=S)cc1,nt,?,nt,?,-81*,11µM*
CC[n+]1ccc(/C=C/c2ccc(N(C)C)cc2)c2ccccc21,?,10%,?,0.59µM*,-99*,4.5µM*
Cc1ccc(C)c(NC(=O)Cn2c(=O)n(-c3ccccc3C)c(=O)c3c2c2cc(C)ccc2n3C)c1,nt,nt,23%[46.1 µM],nt,5,nt
CCN(c1ccc(C)cc1C)S(=O)(=O)c1nnc(NC(=O)c2ccc(F)cc2)s1,nt,nt,3%[46.1 µM],nt,?,nt
CN(C)S(=O)(=O)c1cccc(N=C2NN=C(c3ccccc3)CS2)c1,?,2.3µM*,?,13µM*,?,35µM*
O=C(CCC1CCCC1)N1CCc2c([nH]c3ccccc23)C1c1ccc(F)cc1 (stereo not given),nt,nt,5µM*,nt,-84*,nt
